Assay outcomes deposited in PubChem by several laboratories.
rCAG binder: r(CAG) repeat RNA binding; inhibition, % at 3 µM; hit rate 1.3% among 370,000; AID 651821; TO-PRO-1 dye displacement fluorescence;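 active means inhibition above the plate cutoff, the mean of all test compounds on that plate plus 3 SD, cut at about 35% in these data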;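 further: 0% = DMSO alone and 100% = 100 µM mitoxantrone as full dye displacement; higher means more dye released from RNA so lower well fluorescence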
Rtt109 HAT inh: C. albicans Rtt109 histone acetyltransferase inhibition; Q5AAJ8; purified Rtt109/Vps75, ThioGlo CoA-SH fluorescence, 4 h; inhibition, % at 34.9 µM; hit rate 0.16% among 330,000;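 active means inhibition of at least 50% in every replicate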
LANA-H2A inh: blocks KSHV LANA binding to histone H2A/H2B; hit rate 0.6% among 320,000; cell-free LANA-H2A/H2B peptide, fluorescence polarization; inhibition, % (concentration not given with the values); Q9QR71; AID 2629; in the data active means inhibition mostly above about 10%, no sharp cut-off; inactive means mostly below about 6.7%
ABHD5 PLIN5 PPI: ABHD5-PLIN5 protein interaction inhibition; Q00G26+Q8WTS1; Split G. princeps luciferase complementation, luminescence, 4 h; inhibition, % at 4 µM; hit rate 0.78% among 360,000;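 active means inhibition above the mean inhibition across every tested compound plus 3 SD, cut at about 22% in these data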;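 further: 0% = DMSO only wells and the 100% control is not disclosed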
ALR inh: blocks human ALR sulfhydryl oxidase activity; hit rate 3.8% among 290,000; AID 485317; inhibition, % (no concentration beside the values); purified ALR, DTT oxidation, H2O2 HRP-luminol luminescence; P55789;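 active means mean replicate inhibition above about 79%, with every replicate also reaching it, limit read from the data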
PRMT1 inh: inhibitors of human PRMT1; Q99873; recombinant PRMT1, activity-based probe fluorescence polarization; inhibition, % at 2.79 µM; hit rate 1.3% among 370,000; AID 652257;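 active means inhibition above about 21% made by adding two undisclosed values, limit read from the data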
Starred values were filed as active, the others as inactive. An excerpt weighted towards active compounds, which were near 5.9% of everything screened.

Results for COC(=O)CSC1=NS(=O)(=O)c2ccccc21 ?
Rtt109 HAT inh: 2.6; LANA-H2A inh: -2.7; ABHD5 PLIN5 PPI: -13.6; ALR inh: 99.8*

How did Nc1ccc(C23CC4CC(CC(CO)(C4)C2)C3)cc1 do in these assays?
rCAG binder: -2.1; Rtt109 HAT inh: 2.9; LANA-H2A inh: 1.9; ABHD5 PLIN5 PPI: 0.4; ALR inh: 93.0*; PRMT1 inh: -0.6

What do the screens show for `COC(=O)c1ccc2[nH]c3c(c2c1)CC(C)CC3` (stereo not given)?
rCAG binder: 1.2; Rtt109 HAT inh: 8.9; LANA-H2A inh: 4.5; ABHD5 PLIN5 PPI: 3.9; ALR inh: 92.5*; PRMT1 inh: -1.3

Results for Nc1c(S(=O)(=O)c2ccccc2)c2nc3ccccc3nc2n1C1CC1 ?
rCAG binder: -2.6; Rtt109 HAT inh: -0.8; LANA-H2A inh: 3.9; ABHD5 PLIN5 PPI: 4.5; ALR inh: 98.5*; PRMT1 inh: -8.2

What do the screens show for `Cc1ccc(N=C2NC(=O)CS2)cc1`?
rCAG binder: 5.2; Rtt109 HAT inh: 11.8; LANA-H2A inh: 1.4; ABHD5 PLIN5 PPI: 2.8; ALR inh: -1.9; PRMT1 inh: 0.5

What do the screens show for `COc1cccc(NC(=O)N(C)C[C@H]2Oc3ncc(Br)cc3C(=O)N([C@H](C)CO)C[C@H]2C)c1`?
rCAG binder: 0.4; ABHD5 PLIN5 PPI: -5.1; PRMT1 inh: 1.2

Results for Cc1ccc(N/N=C2\CCS(=O)(=O)c3sccc32)cc1 ?
rCAG binder: 6.2; Rtt109 HAT inh: 6.6; LANA-H2A inh: 1.8; ABHD5 PLIN5 PPI: 0.4; ALR inh: 98.8*; PRMT1 inh: 16.4

Results for Cc1cccc(C)c1NC(=O)C(c1ccnc2ccccc12)n1c(=O)c(-c2ccccc2)nc2ccccc21 (stereo not given) ?
rCAG binder: 11.6; ABHD5 PLIN5 PPI: 2.2; PRMT1 inh: -2.1

What do the screens show for `COc1ccc(N(CC(=O)NCCSCc2ccco2)S(=O)(=O)c2ccccc2)cc1Cl`?
rCAG binder: -0.2; Rtt109 HAT inh: -1.4; LANA-H2A inh: -2.1; ABHD5 PLIN5 PPI: 1.4; ALR inh: 5.1; PRMT1 inh: 4.4

Results for O=C(CCc1ccccc1)N[C@H]1C(=O)CCC[C@]12C(=O)N(Cc1ccccc1)c1ccccc12 ?
rCAG binder: -0.1; PRMT1 inh: 3.5

Results for C=CCN=C1NC(c2cccc(Cl)c2)C(C(=O)OC)=C(C)N1Cc1cccc(C(F)(F)F)c1 (stereo not given) ?
rCAG binder: 4.9; PRMT1 inh: -5.3

Results for COc1ccc(N(CC(=O)Nc2cc(Cl)ccc2OC)C2=NC3CS(=O)(=O)CC3S2)cc1 (stereo not given) ?
rCAG binder: 1.6; Rtt109 HAT inh: -1.3; LANA-H2A inh: -1.1; ABHD5 PLIN5 PPI: 1.4; ALR inh: 25.4; PRMT1 inh: -1.5

How did Cc1c(C)c2ccc(OCC(=O)NCCc3c[nH]c4ccccc34)cc2oc1=O do in these assays?
rCAG binder: -1.6; ABHD5 PLIN5 PPI: 1.0; PRMT1 inh: 1.0

Results for NC(=O)c1ccsc1N ?
LANA-H2A inh: 2.6; ALR inh: 98.3*

Results for CN(C#N)c1nc(N2CCOCC2)nc(N2CCOCC2)n1 ?
rCAG binder: -0.5; Rtt109 HAT inh: 11.9; LANA-H2A inh: 41.2*; ABHD5 PLIN5 PPI: -3.2; ALR inh: 17.4; PRMT1 inh: 3.6

Results for O=C(NCc1ccccc1)C(c1ccc(C(F)(F)F)cc1)n1c(=O)c(-c2ccccc2)nc2ccccc21 (stereo not given) ?
rCAG binder: 2.4; ABHD5 PLIN5 PPI: -3.2; PRMT1 inh: -2.0

What do the screens show for `O=C(OCc1ccccc1)N1CCC2CC1c1ccc(N3CCNCC3)cc12` (stereo not given)?
rCAG binder: 3.8; ABHD5 PLIN5 PPI: 6.4; PRMT1 inh: 1.9

Results for Cc1cc(N2CCCN(C)CC2)n2nc(C)nc2n1 ?
rCAG binder: -2.4; PRMT1 inh: -0.4

Results for CO[C@@H]1CN(C)C(=O)c2ccc(NC(=O)C3CCCC3)cc2OC[C@@H](C)N(Cc2ccc(F)cc2)C[C@H]1C ?
rCAG binder: 6.4; ABHD5 PLIN5 PPI: -0.8; PRMT1 inh: 1.6

Results for Cc1ccccc1N/C(SCc1ccc(Cl)cc1)=C(/C#N)C(=O)NCc1ccco1 ?
rCAG binder: 4.9; Rtt109 HAT inh: 8.0; LANA-H2A inh: -6.3; ABHD5 PLIN5 PPI: 0.8; ALR inh: 52.7; PRMT1 inh: 2.7

What do the screens show for `CC(C)Cc1c(O)nc(SCC(=O)N2CCCCCC2)[nH]c1=O`?
rCAG binder: -1.3; Rtt109 HAT inh: -55.3; LANA-H2A inh: -4.6; ABHD5 PLIN5 PPI: 5.0; ALR inh: 97.4*; PRMT1 inh: 0.2
